A number with no mark means an inactive call.
Tested on: Vero E6 infected with SARS-CoV-2
Test: inhibition of SARS-CoV-2 cytopathic effect; higher = more antiviral protection, active = above 15
Conditions: 48 h

| Compound | inhibition of SARS-CoV-2 cytopathic effect (1 nM) [%] | inhibition of SARS-CoV-2 cytopathic effect (8.33 nM) [%] | inhibition of SARS-CoV-2 cytopathic effect (100 nM) [%] | inhibition of SARS-CoV-2 cytopathic effect (833.33 nM) [%] | inhibition of SARS-CoV-2 cytopathic effect (10000 nM) |
| --- | --- | --- | --- | --- | --- |
| C[N+]1(C)CCc2cc3c(cc2[C@H]1[C@@H]1OC(=O)c2c1ccc1c2OCO1)OCO3 [bicuculline-methochloride-(-)] | -4.58 | 0.48 | 0.65 | 3.59 | -2.23% |
| CC(NCCc1ccc(O)cc1)C(O)c1ccc(O)cc1 (stereo not given) [ritodrine] | 0.34 | -0.09 | 1.29 | -2.19 | -1.02% |
| COc1cccc(-n2nc(C(=O)O)cc2-c2ccc(C3CCCCC3)c(Cl)c2)c1 | 0.77 | 1.66 | 2.64 | 1.95 | 6.19% |
| C[C@H](NC(=O)CNC(=O)c1cccc(Cl)c1)c1ccccc1 | -3.1 | 0.31 | -4.2 | -1.91 | 0.27% |
| CC(C)c1cccc2c(-c3ccccc3)cc(-c3ccc(-c4ccc(C(=O)O)cc4)[nH]3)nc12 | 5.04 | 4.89 | 3.09 | 5.27 | 3.56% |
| CC(=O)OCC(=O)[C@@]1(O)CC[C@H]2[C@@H]3CCC4=CC(=O)CC[C@]4(C)[C@@]3(F)[C@@H](O)C[C@@]21C | -1.46 | -0.43 | 0.97 | -0.24 | 0.57% |
| O=c1[nH]c([C@@H]2CCCN2)nc2c1oc1ccc(Cl)cc12 | -0.27 | 0.12 | 1.61 | -0.54 | -2.54% |
| Cc1nc(Nc2n[nH]c3c2CN(C(=O)N[C@H](CN(C)C)c2ccccc2)C3(C)C)c2sccc2n1 | 3.94 | -1.34 | -3.76 | -4.38 | -7.39% |
| CNc1cc2c(Nc3cccc(Br)c3)ncnc2cn1 | -1.96 | -0.58 | -1.36 | -4.84 | -2.22% |
| CN1C(=O)c2c(nn(Cc3ccc(-c4cccc(F)n4)cc3)c2Nc2ccccc2)N2C1=N[C@@H]1CCC[C@@H]12 | 0.59 | 1.65 | 2.18 | 3.15 | 0.62% |
| C1CCC(NC2CCCCC2)CC1 [dicyclohexylamine] | 2.51 | 6.58 | 13.2 | 0.43 | -2.8% |
| CC(=O)Nc1nnc(S(N)(=O)=O)s1 [acetazolamide] | -0.16 | -1.99 | -1.3 | -2.21 | -1.25% |
| CN1C(=O)COc2c(C(=O)NC3CN4CCC3CC4)cc(Cl)cc21 (stereo not given) [azasetron] | 1.97 | 1.89 | 0.9 | -0.56 | -0.16% |
| CC1(C)[C@@H](O)CC[C@]2(C)[C@H]3C(=O)C=C4[C@@H]5C[C@@](C)(C(=O)O)CC[C@]5(C)CC[C@@]4(C)[C@]3(C)CC[C@@H]12 [enoxolone] | -3.08 | -3.58 | -1.05 | 2.65 | -0.55% |
| O=C(Nc1cccc(C(F)(F)F)c1)Nc1ccc(Br)cc1-c1nnn[nH]1 | 1.75 | 3.12 | 2.2 | 3.69 | 4.81% |
| O=C(Nc1ccc(C(F)(F)F)cn1)N1CCN(c2ncccc2C(F)(F)F)CC1 | -2.83 | 0.93 | 1.25 | 1.49 | -0.71% |
| CC(C)(C)N1CCC(c2ccccc2)(c2ccccc2)CC1 [budipine] | 0.7 | 3.31 | 2.48 | -0.28 | 1.72% |
| CC(C)C[C@H](NC(=O)N1CCCCCC1)C(=O)N[C@H](Cc1cn(C)c2ccccc12)C(=O)N[C@H](Cc1ccccn1)C(=O)O | -0.85 | 2.47 | 0.97 | -2.82 | 2.44% |
| CC(CN(C)C)CN1c2ccccc2CCc2ccccc21 (stereo not given) [trimipramine] | -3.96 | -0.87 | -0.5 | -2.02 | -3.88% |
| CCOC(=O)Nc1nc2ccccc2[nH]1 [lobendazole] | -9.74 | -7.4 | -4.73 | -6.72 | -11.2% |

| Compound | inhibition of SARS-CoV-2 cytopathic effect (1 nM) [%] | inhibition of SARS-CoV-2 cytopathic effect (8.33 nM) [%] | inhibition of SARS-CoV-2 cytopathic effect (100 nM) [%] | inhibition of SARS-CoV-2 cytopathic effect (833.33 nM) [%] | inhibition of SARS-CoV-2 cytopathic effect (10000 nM) |
| --- | --- | --- | --- | --- | --- |
| CC[N+](CC)(CC)CCC(O)(c1ccccc1)C1CCCCC1 (stereo not given) [tridihexethyl] | -1.22 | -1.31 | -0.23 | -1.37 | -1.87% |
| O=C1N(c2ccccc2)c2ccccc2C1(Cc1ccncc1)Cc1ccncc1 [linopirdine] | 2.06 | 0.32 | 1.23 | -0.29 | 1.14% |
| C/C(=C\C(=O)OCCCCCCCCC(=O)O)C[C@@H]1OC[C@H](C[C@@H]2O[C@H]2[C@@H](C)[C@H](C)O)[C@@H](O)[C@H]1O [mupirocin] | -1.43 | -0.61 | 0.52 | 2.09 | 1.36% |
| CC1(C)CC[C@]2(C(=O)O)CC[C@]3(C)[C@H](C(=O)C=C4[C@@]5(C)C=C(C#N)C(=O)C(C)(C)[C@@H]5CC[C@]43C)[C@@H]2C1 [bardoxolone] | -1.22 | -1.62 | 2.92 | 3.36 | 28.9% (active) |
| COc1ccccc1Oc1c(NS(=O)(=O)c2ccc(C)cn2)nc(-c2ccncc2)nc1OC | 1.47 | 2.09 | 1.19 | 2.9 | -4.64% |
| O=C(O)CCNc1cc(N2CCc3ccccc3CC2)nc(-c2ccccn2)n1 | -2.6 | 1.21 | 0.26 | -1.21 | 0.82% |
| O=[N+]([O-])c1cccc2cn[nH]c12 [7-nitroindazole] | -1.89 | 1.76 | 3.57 | 4.56 | -1.2% |
| COc1ccccc1N1CCN(CCN2C(=O)CC3(CCCC3)CC2=O)CC1 | 0.12 | 1.57 | 2.97 | 1.51 | 0.47% |
| Cc1ccc2nc(NCCN)c3ncc(C)n3c2c1 | -1.03 | -0.71 | -2.54 | 0.69 | -11.4% |
| CCCCc1nc2cc(/C=C/C(=O)NO)ccc2n1CCN(CC)CC | 2.32 | -0.4 | -5.57 | -20.5 | -27.9% |
| COc1ccc(CCC(=O)Nc2nc3ccc(Cl)cc3s2)cc1OC | -2.56 | -3.14 | -2.66 | 0.12 | 0.38% |
| CC(=O)N[C@H]1[C@H]([C@H](O)[C@H](O)CO)OC(C(=O)O)=C[C@@H]1NC(=N)N [zanamivir] | 0.39 | 0.16 | -0.26 | 2.6 | 2.28% |
| CCC(=O)OCN1C(=O)C=CC1=O | -0.55 | 0.83 | 0.41 | 1.73 | 1.22% |
| CCOC(=O)[C@@]1(CCCCCCOc2ccc(Cl)cc2)CO1 [etomoxir] | -0.23 | -0.29 | 1.79 | 2.79 | -4.51% |
| CC(C)(C)C(=O)Oc1ccc(S(=O)(=O)Nc2ccccc2C(=O)NCC(=O)O)cc1 [sivelestat] | 1.78 | -0.24 | 0.61 | 1.84 | -1.94% |
| CS(=O)(=O)Nc1ccc([N+](=O)[O-])cc1Oc1ccccc1 [nimesulide] | 0.43 | -0.72 | 1.12 | 2.18 | 2.92% |
| C=CCN1CC[C@]23c4c5ccc(O)c4O[C@H]2[C@@H](OCCOCCOCCOCCOCCOCCOCCOC)CC[C@@]3(O)[C@H]1C5 [naloxegol] | 2.88 | 0.75 | 1.49 | 0.6 | -1.7% |
| CN1CCN(C(=O)O[C@H]2c3nccnc3C(=O)N2c2ccc(Cl)cn2)CC1 | 0.72 | 1.71 | 2.86 | 2.34 | 0.85% |
| OC[C@H]1O[C@@H](c2ccc(Cl)c(Cc3ccc(O[C@H]4CCOC4)cc3)c2)[C@H](O)[C@@H](O)[C@@H]1O [empagliflozin] | 1.11 | -0.27 | 0.91 | 1.13 | -2.24% |
| COc1ccc2c(c1)C(=O)N(CCc1ccc(S(=O)(=O)NC(=O)NC3CCCCC3)cc1)C(=O)C2(C)C [gliquidone] | -1.78 | 2.65 | 2.68 | -0.14 | -0.29% |
